Assay outcomes from PubChem.
Compounds with a hit are over-represented: about 1.8% of the library has one in this group of screens.
LYPLA2 inh – LYPLA2 inhibitors, primary screen, counter-screen for PME1 inhibitor project, biochemical, fluorescence polarization, FP-Rh probe ABPP; Acyl-protein thioesterase 2 (Homo sapiens), O95372; recombinant LYPLA2; inhibition, % at 5.9 µM; 320,000 compounds, 0.38% hits; AID 2177, 2009;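 active = inhibition above the screen-wide mean plus 3 SD, limit set per campaign, cut at about 26% in these data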;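 also: 0% = LYPLA2 with DMSO and 100% = wells lacking LYPLA2 enzyme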
Fam108B counter – mouse Fam108B serine hydrolase inhibitors, primary screen, counter-screen for RBBP9 inhibitor project, biochemical, fluorescence polarization; inhibition, % at 9.51 µM; recombinant Fam108B, FP-Rh probe fluorescence polarization; 300,000 compounds, 0.33% hits;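 active = inhibition above the screen mean inhibition plus 3 SD, computed separately per campaign, cut at about 18% in these data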;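 also: inhibitors lower polarization as less probe binds the enzyme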
LYPLA1 counter – LYPLA1 inhibitors, primary screen, counter-screen for PME1 inhibitor project, biochemical, fluorescence polarization, FP-Rh probe ABPP; Acyl-protein thioesterase 1 (Homo sapiens), O75608; recombinant LYPLA1; inhibition, % at 5.9 µM; 320,000 compounds, 0.16% hits; AID 2174, 2009;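 active = inhibition above the mean of all tested compounds plus 3 SD, set per campaign, cut at about 14% in these data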;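 also: inhibitors block serine hydrolase probe labeling of LYPLA1 so polarization falls; 0% = enzyme with DMSO and 100% = wells lacking LYPLA1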
Target sequence (O75608 whole entry, looked up): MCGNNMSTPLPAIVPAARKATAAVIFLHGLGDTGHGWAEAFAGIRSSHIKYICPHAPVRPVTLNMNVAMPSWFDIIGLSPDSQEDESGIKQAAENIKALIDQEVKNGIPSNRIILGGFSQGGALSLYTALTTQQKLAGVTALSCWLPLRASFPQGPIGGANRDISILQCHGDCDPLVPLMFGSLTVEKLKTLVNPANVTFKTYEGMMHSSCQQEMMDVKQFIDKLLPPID
PME-1 inh – PME-1 inhibitors via competitive probe labeling, primary screen, biochemical, fluorescence polarization, FP-Rh probe, HTS. Protein phosphatase methylesterase 1 (Homo sapiens), Q9Y570. recombinant PME-1. inhibition, % at 5.9 µM. 320,000 compounds, 0.53% hits. AID 2130, 2009;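 active = inhibition above the campaign mean of all compounds plus 3 SD, cut at about 26% in these data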;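 also: competitive labeling of PME-1 active site by serine hydrolase directed probe; 0% = PME-1 with DMSO and 100% = wells lacking PME-1 enzyme; inhibitors block probe labeling so polarization falls and inhibition rises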
GSTO1 inh – inhibitors of recombinant GSTO1, primary screen, counter-screen for RBBP9 inhibitor project, biochemical, fluorescence polarization | activity-based probe fluorescence polarization | inhibition, % at 5.96 µM | 300,000 compounds, 1.1% hits | AID 1974, 2009;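 active = inhibition above the campaign mean inhibition plus 3 SD, cut at about 35% in these data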;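 also: 0% = GSTO1-1 with DMSO and 100% = wells lacking GSTO1-1 enzyme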
Target sequence (P78417 whole entry, looked up): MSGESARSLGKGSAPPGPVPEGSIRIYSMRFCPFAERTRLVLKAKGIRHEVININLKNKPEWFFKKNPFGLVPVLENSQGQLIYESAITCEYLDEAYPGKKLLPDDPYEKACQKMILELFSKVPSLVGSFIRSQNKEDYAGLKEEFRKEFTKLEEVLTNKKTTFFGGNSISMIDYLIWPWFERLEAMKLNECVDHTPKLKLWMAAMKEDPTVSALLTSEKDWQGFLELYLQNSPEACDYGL
PAD4 FP inh – human PAD4 inhibitors, primary screen, biochemical, fluorescence polarization, 1536-well format; Protein-arginine deiminase type-4 (Homo sapiens), Q9UM07; recombinant PAD4, RCA probe fluorescence polarization; inhibition, % at 6.36 µM; 330,000 compounds, 0.41% hits; AID 485272, 2010;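 active = percent inhibition above a cutoff equal to the mean of all tested compounds plus 3 SD, cut at about 15% in these data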;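 also: 0% = PAD4 with RCA probe and DMSO and 100% = probe without PAD4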
Fam108b inh conf – mouse Fam108b serine hydrolase inhibitors, confirmation, counter-screen for RBBP9 inhibitor project, biochemical, fluorescence polarization, triplicate. inhibition, % at 9.51 µM. 930 compounds, 44% hits. shares compounds with Fam108B counter. recombinant Fam108b, FP-Rh probe fluorescence polarization. AID 1978, 2009;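 active = inhibition above a limit from the primary screen, the mean over all compounds plus 3 SD, cut at about 19% in these data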;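 also: 0% = median of active Fam108b wells and 100% = catalytically dead S170A mutant; inhibitors free the probe so polarization falls as inhibition rises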
Fam108b inh – inhibition of mouse Fam108b by HTS hits, late-stage follow-up, biochemical, gel-based ABPP, soluble recombinant form; shares compounds with Fam108B counter; fluorophosphonate probe; inhibition, % at 20 µM; 260 compounds, 44% hits; AID 588649, 2011; in the data active = inhibition above about 40%
* = called active by the depositor; x = not tested or not shown.

SMILES | LYPLA2 inh | Fam108B counter | LYPLA1 counter | PME-1 inh | GSTO1 inh | PAD4 FP inh | Fam108b inh conf | others
Cc1ccc(C(NC(=O)N2CCOCC2)C(Cl)Cl)cc1F (stereo unspecified) | 9 | 2 | 0 | 1 | 1 | -5 | x
Cc1cc(SCC(=O)OCC(=O)NCC2CCCO2)c(C)cc1Br (stereo unspecified) | 8 | -1 | -2 | -8 | 17 | -6 | x
CCc1ccc(CNC(=O)C2CCN(S(=O)(=O)N3CC(C)CC(C)C3)CC2)cc1 (stereo unspecified) | 12 | 0 | 3 | -3 | 5 | -1 | x
Cn1c(=N)n(CC(=O)c2ccc(Cl)c(Cl)c2)c2ccccc21 | 12 | 21* | 5 | 19 | -3 | -3 | 6
CCCCCC#CCN1CCN(C23CC4CC(CC(C4)C2)C3)CC1 | 0 | x | 0 | -2 | x | -1 | x
COc1ccc(OC)c(C(c2nnnn2CCc2ccccc2)N2CCC(C(N)=O)CC2)c1 (stereo unspecified) | -3 | -1 | -2 | -8 | -2 | -5 | x
CCN(CC)CCNC(=O)C(=O)Nc1cc2c3c(c1)CCC(=O)N3CCC2 | 4 | 2 | -2 | 3 | 1 | -2 | x
COc1cc([N+](=O)[O-])ccc1NC(=S)NNC(=O)CCC(=O)Nc1ccccc1Cl | -1 | 4 | -1 | 12 | -5 | 2 | x
COc1ccc(C)cc1NC(=O)C1CCN(S(C)(=O)=O)CC1 | -1 | 1 | -1 | -9 | 4 | -5 | x
CC(C)Nc1nnc(SCC(=O)Nc2sccc2C#N)s1 | -10 | x | -10 | 5 | x | -5 | x
CCOc1ccc(NC(=O)N[C@@H](Cc2ccccc2)C(=O)O)cc1 | 8 | 7 | 0 | 3 | 13 | 5 | x
Cc1nc(CCNC(=O)c2ccccc2)cs1 | 0 | -3 | 0 | 2 | -1 | -5 | x
COc1ccccc1N1CCN(CCCNC(=O)Cn2ncc3c([nH]c4ccccc43)c2=O)CC1 | 4 | -1 | -4 | -2 | -1 | 0 | x
COc1ccc(OC)c(/C=N/NC(=O)c2cc3c(OC)c(OC)ccc3[nH]2)c1 | -6 | 19* | -5 | 31* | 0 | -3 | 17
COc1cc(/C=C2/C(=N)N3C(=NC2=O)SN=C3S(C)(=O)=O)ccc1OS(=O)(=O)c1ccccc1 | -6 | -9 | -5 | -2 | -37 | -3 | x
COc1ccc(C(=O)NCc2nnc(SCC(=O)NCCc3ccccc3)o2)cc1 | -7 | -2 | -1 | 1 | 5 | -7 | x
COc1cc(/C=N/NC(=O)c2ccc(CSc3nc4ccccc4[nH]3)cc2)ccc1O | -27 | 24* | -31 | -32 | -49 | -6 | 2
CCOC(=O)c1sc(NC(=O)c2cccc(S(=O)(=O)N3c4ccccc4CC3C)c2)cc1C (stereo unspecified) | -3 | 43* | -18 | 33* | -9 | 2 | 21*
CCCc1cc2c(cc1NC(=O)c1ccccc1Cl)OCO2 | -3 | -3 | -2 | 2 | -10 | -4 | x
COc1ccc2nc(-n3c(O)c(C4=c5ccccc5=NC4=O)[nH]c3=S)sc2c1 | 2 | 37* | -6 | 54* | 30 | -4 | 36* | Fam108b inh=0
O=c1oc(-c2cccs2)nc2c1cnn2-c1ccccc1 | 4 | 20* | 2 | 2 | -7 | -1 | 23*
CCOc1cc(N2CCOCC2)c(OCC)cc1NC(=O)c1cc(S(=O)(=O)N2CCOCC2)ccc1C | x | x | x | x | x | -7 | x
Cc1cccc(Oc2coc3cc(OC(=O)c4cccs4)ccc3c2=O)c1 | 16 | -6 | 3 | 1 | 4 | 2 | x
COc1cccc(NC(=O)CN(C)C(=O)C2CCN(C(=O)c3ccccc3C)CC2)c1 | -1 | 19* | -2 | 2 | 8 | 0 | 0
COc1ccc(C2C3=C(CCCC3=O)NC3=C2C(=O)c2ccccc23)cc1 (stereo unspecified) | 4 | 20* | 0 | 10 | 2 | -3 | 26*
